Abeta yeast res – qHTS for compounds that reverse cellular toxicity of Amyloid beta (A-beta) peptide in yeast: Primary Screen. yeast expressing A-beta42, growth rescue, OD600, 48 h; response scale: 0% DMSO, 100% iron-clioquinol control. Potency, µM (doses to about 46.1 µM), actives largely listed as activators. 410,000 tested, 0.063% active. AID 1347071, 2019; also: nearly all actives have a fitted effect of over 55% in size
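Growth rescue measured by 600 nm absorbance after 48 h yeast culture at 30 C with compound. Values normalized between DMSO and an equimolar ferric chloride plus clioquinol control.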
aSyn rescue – qHTS of alpha-syn Inhibitors; Yeast expressing alpha-synuclein, growth rescue, BacTiter-Glo, 24 h; Potency, µM (top dose mostly 46.1 µM), most hits filed as activators; 370,000 tested, 0.14% active; also: nearly all actives have a fitted effect of over 65% in size
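Rescue of yeast growth: cells expressing toxic alpha-synuclein, induced in galactose at OD600 0.02, incubated with compound 24 h at 30 C. ATP luminescence quantified growth; inhibitors of toxicity appear as activators.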
FUS yeast rescue – qHTS for Suppressors of FUS Proteinopathy: Primary screen using FUS-linked yeast assay; S. cerevisiae FUS-expressing, growth rescue, OD600, 24 h; 390,000 tested, 0.24% active; AID 1347120, 2019; Potency, µM (highest dose often 76.6 µM), usual class: activators; also: nearly all actives have a fitted effect of over 55% in size
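S. cerevisiae expressing FUS from galactose induction served as the toxicity model. Growth after 24hr at 30C, read as absorbance at 600 nm, indicates suppression of toxicity; compounds dosed at several concentrations.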
TDP-43 yeast inh – qHTS of TDP-43 Inhibitors. 410,000 tested, 1.8% active. TDP-43 expressing yeast growth rescue, BacTiter-Glo, 24 h. AID 652104, 2013. Potency, µM (series often up to 46.1 µM), hits mostly activators; also: nearly all actives have a fitted effect of over 50% in size
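Growth rescue of TDP-43-toxic yeast measured as ATP luminescence (BacTiter-Glo). Cells grown to mid-log in raffinose, induced in galactose at OD600=0.02, exposed to compound 24 hr at 30 deg C.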
Of the large screens only hits and unclear results are named; the others gave an inactive call. This is a sample that favours compounds with a hit; in the whole collection about 2.1% have one here. Calls follow the shape of the dose curve; as a rule, active = well fitted curve in the direction sought with a large enough effect; inconclusive = small, poorly fitted or top-dose-only effect, or another doubt; inactive = no such curve, though single readings can be large; an effect the other way counts as inactive or inconclusive.

Cc1cccc(/C=C/c2onc(C)c2[N+](=O)[O-])n1	aSyn rescue inconclusive, TDP-43 yeast inh 13µM
COC(=O)c1sc(=S)sc1C(=O)OC	aSyn rescue inconclusive, TDP-43 yeast inh 12.6µM
COc1ccc(CCNC(=O)Cn2c(=O)c3cccn3c3ccc(F)cc32)c(OC)c1	none (no result: aSyn rescue)
Cn1nc(-c2ccccc2)c(C(=O)Nc2ccc(Cl)cc2)c1Cl	TDP-43 yeast inh 3.2µM
COc1ccc(-c2cc(C(=O)O)c(C)o2)cc1OC	TDP-43 yeast inh 20µM (no result: aSyn rescue)
O=C1c2ccccc2-c2onc3ccc(Oc4ccccc4)c1c23	aSyn rescue inconclusive, TDP-43 yeast inh 7.08µM (no result: FUS yeast rescue)
CCOc1ccc(NS(=O)(=O)c2ccc(NS(=O)(=O)c3ccc(SC)cc3)cc2)cc1	FUS yeast rescue 28µM
Cc1ccc(CNC(=O)c2cc(-c3ccccc3C)nn2CC2CC(c3cccnc3)=NO2)cc1 (stereo not drawn)	TDP-43 yeast inh inconclusive
O=C(O)CSc1nc2ccccc2nc1N1CCCCC1	TDP-43 yeast inh 20µM (no result: aSyn rescue)
COc1cccc(-c2cc3nc(C)cc(N4CCN(C(=O)c5ccoc5)CC4)n3n2)c1	none
CCCCCSc1nc2c(c(=O)[nH]c(=O)n2C)n1CC	TDP-43 yeast inh 12.6µM
COc1ccc(-c2nc(CCNC(=O)Cc3ccc(F)cc3)cs2)cc1	none (no result: aSyn rescue)
Cc1ccc(NC(=O)CSc2nc(-c3ccco3)nc3cc(=O)[nH]n23)cc1	none (no result: aSyn rescue)
C[C@]12CC[C@@H]3c4ccc(OC(=O)c5ccccc5)cc4CC[C@H]3[C@@H]1CC[C@@H]2O	none
COc1cccc(N2CCN(CC(=O)Nc3nc4c(s3)CC(C)CC4)CC2)c1 (stereo not drawn)	none
CN(C)S(=O)(=O)Oc1ccc(Cl)cc1C(=O)Nc1cccc(C(F)(F)F)c1	none
O=Nc1c(O)n(Cc2ccc(Cl)c(Cl)c2)c2ccccc12	aSyn rescue 13µM
CC(=O)Nc1ccc(-c2ccnc3c2CC(C(=O)Nc2ccc4c(c2)OCO4)O3)cc1 (stereo not drawn)	FUS yeast rescue inconclusive
COc1ccc(CNC(=O)COc2cc(O)c3c(c2)OC(C)(C)CC3=O)cc1	TDP-43 yeast inh 11µM
COc1ccc(Cn2c(=O)n(Cc3ccco3)c(=O)c3oc4ccccc4c32)cc1	none (no result: aSyn rescue)
Cc1ccc(NC(=O)c2ccoc2C)cc1C	none
CSc1ccccc1-n1nnnc1SCc1ccccc1	TDP-43 yeast inh 13µM
C=CC[C@@H]1NN2C(=O)[C@@H](C)[C@@H]3c4ccccc4C=NN3[C@@H]2c2ccccc21	none (no result: Abeta yeast res, aSyn rescue, TDP-43 yeast inh)
c1ccc(-c2nnc3sc(-c4csc5c4CCCC5)nn23)cc1	TDP-43 yeast inh 20µM (no result: FUS yeast rescue)
COC(=O)c1sccc1NC(=O)Nc1ccccc1Cl	TDP-43 yeast inh 11µM
COc1cccc(C2CC(c3cccc(Br)c3)n3ncnc3N2)c1 (stereo not drawn)	TDP-43 yeast inh 20µM
COc1ccc(C#Cc2ccc3c(=O)c4ccccc4n(C)c3c2)cc1	TDP-43 yeast inh inconclusive
Cn1c(NCC2CCCCC2)nc2cc(-c3ccsc3)sc2c1=O	TDP-43 yeast inh 20µM
COc1ccc(NC(=O)CCc2nc3cccnc3n2Cc2cccs2)c(OC)c1	none (no result: aSyn rescue)
CCCc1nc2ccccc2n2c(-c3ccc(C)cc3)c3c(=O)n(C)c(=O)n(C)c3c12	TDP-43 yeast inh inconclusive (no result: aSyn rescue)
Cc1ccc(-c2ccc(CCC(=O)O)n2C(C)C)cc1	TDP-43 yeast inh 35.5µM
CSc1ccc(CCNc2ncnc3onc(-c4ccc(Cl)cc4)c23)cc1	TDP-43 yeast inh inconclusive (no result: aSyn rescue)
CC(C)CNC(=S)NC(=O)c1ccc(F)cc1	TDP-43 yeast inh 14.1µM (no result: FUS yeast rescue)
Cn1nc(C(F)(F)F)c(C(=O)Nc2ccc(C(F)(F)F)cc2)c1Cl	TDP-43 yeast inh 20µM
CC[N+](CC)(CC)CCOc1ccc(/C=C/c2ccccc2)cc1	TDP-43 yeast inh 35µM
O=C(CS(=O)(=O)c1nc(-c2ccc(Cl)cc2)cn1-c1ccccc1)Nc1ccc(F)cc1F	FUS yeast rescue inconclusive, TDP-43 yeast inh 14.1µM (no result: aSyn rescue)
O=C(CSc1nc2ccccc2c(=O)[nH]1)Nc1ccc([N+](=O)[O-])cc1	none
CCOc1ccccc1N(CC)C(=O)Cn1ncc2c([nH]c3ccccc32)c1=O	none (no result: aSyn rescue)
CCOC(=O)C1=C(C)NC2=C(C(=O)C(C(=O)OCC)C(c3ccco3)C2)C1c1ccccc1C (stereo not drawn)	none (no result: Abeta yeast res, FUS yeast rescue, TDP-43 yeast inh)
O=C(NCCc1csc2nc(-c3ccccc3F)nn12)c1ccccc1C(F)(F)F	TDP-43 yeast inh 18µM (no result: aSyn rescue)
CC(C)(C)C(=O)C(Cc1ccccc1)n1cncn1 (stereo not drawn)	aSyn rescue inconclusive, TDP-43 yeast inh inconclusive
CCc1ccc(CN(C)C(=O)c2cc(COc3cc(C)c(Cl)c(C)c3)on2)nc1	aSyn rescue inconclusive, FUS yeast rescue inconclusive, TDP-43 yeast inh 20µM
O=C1C2C3C=CC(C3=C(c3ccccc3)c3ccccc3)C2C(=O)N1CCO (stereo not drawn)	TDP-43 yeast inh 20µM
COc1ccc2c(Sc3ccccc3)c(C(=O)NCc3cc(Br)ccc3OC)[nH]c2c1	none (no result: aSyn rescue)
Cc1cccc(N/C=C/c2onc(C)c2[N+](=O)[O-])c1	none
COC(=O)C[C@@H]1CC[C@H]2[C@@H](COc3ccc(NC(=O)Nc4cccc(F)c4)cc3C(=O)N2C)O1	none (no result: Abeta yeast res, aSyn rescue, TDP-43 yeast inh)
O=c1c2c3c(sc2ncn1-n1cccc1)CCCCC3	TDP-43 yeast inh 13µM
CCNC(=O)O/N=C1\CCCCC1c1ccc([N+](=O)[O-])cc1[N+](=O)[O-] (stereo not drawn)	TDP-43 yeast inh 14µM
C[C@@H](NC(=O)c1nc[nH]c1C(=O)N[C@@H](CCCCNC(=O)OC(C)(C)C)C(=O)OC(C)(C)C)c1ccccc1	FUS yeast rescue 20µM
O=C(c1cc2cc(F)ccc2[nH]1)N1CCCC(Nc2ccc(F)cc2)C1 (stereo not drawn)	TDP-43 yeast inh 17.8µM
Cn1c2ccccc2c(=O)c2cc(C#Cc3cccc(N)c3)ccc21	TDP-43 yeast inh 12.6µM
CCCCOC(=O)/C=C/c1ccc(OC(=O)OC)c(OC(=O)OC)c1	TDP-43 yeast inh 14µM
O=C(Cc1ccc2c(c1)OCO2)N1CCC(n2nc(-c3ccccc3)oc2=O)CC1	none (no result: Abeta yeast res, aSyn rescue, TDP-43 yeast inh)
N/C(=N\OC(=O)c1ccc(Cl)c(Cl)c1)c1cccnc1	TDP-43 yeast inh 6.3µM
O=C(Cc1c(F)c(F)c(F)c(F)c1F)Nc1nc(-c2ccccc2)cs1	TDP-43 yeast inh 20µM
CC1CCCCN1C(=O)CSc1c2c(nc3cc(Cl)ccc13)CCCC2 (stereo not drawn)	none (no result: aSyn rescue)
Cc1cc(NC(=O)c2cccnc2)ccc1Br	TDP-43 yeast inh 11µM
CCOC(=O)c1sc(=S)n(-c2ccc(OC)cc2)c1C	TDP-43 yeast inh 20µM
CCC(Sc1nc2ccccc2c2nc(CCc3c(C)n[nH]c3C)nn12)C(=O)Nc1ccc(OC)cc1 (stereo not drawn)	TDP-43 yeast inh inconclusive (no result: aSyn rescue)
Cc1ccc(S(=O)(=O)CC(=O)Nc2nc(-c3ccccc3)cs2)cc1	TDP-43 yeast inh 10µM
Cc1ccc(C(=O)N2CCN(S(=O)(=O)c3cc(Br)ccc3Br)CC2)o1	TDP-43 yeast inh 20µM
COc1ccc(NC(=O)C2Cc3c(-c4ccccc4Oc4ccccc4)ccnc3O2)cc1 (stereo not drawn)	TDP-43 yeast inh 25µM
O=C(O)c1nc(-c2ccccc2)n(-c2ccc(Cl)cc2)n1	none
CCCCn1c(N)c(-c2nc3ccccc3s2)c2c([N+](=O)[O-])nn(C)c(=O)c21	FUS yeast rescue 39.8µM
Cc1ccccc1NC(=O)c1sc2nc3n(c(=O)c2c1C)N=C(c1ccccc1)CS3	none (no result: aSyn rescue)

Bioassay records (PubChem BioAssay)
